According to PubChem BioAssay (Tox21):
Records with an inconclusive call do not appear. The source made the active and inactive calls. Unless noted, calls follow the shape of the full dose curve.

Experiments:
[1] = qHTS assay to identify small molecule agonists of the peroxisome proliferator-activated receptor delta (PPARd) signaling pathway - cell viability counter screen (AID 743211; active = well fitted curve in the direction sought with a large enough effect in the repeat runs; an effect the other way counts as inactive or inconclusive; also: % is scaled to controls: 0 for no effect and ±100 for the full control effect; nearly all actives have a fitted effect of over 55% in size)
Method in brief: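 Luminescent ATP viability assay (CellTiter-Glo, 30 min RT) in UAS-bla HEK293H cells carrying the PPAR delta reporter construct, 3000 cells/well, after a 17 h compound treatment at 37 C.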

[2] = target: Peroxisome proliferator-activated receptor delta (Homo sapiens) (UniProt Q03181); assay: qHTS assay to identify small molecule agonists of the peroxisome proliferator-activated receptor delta (PPARd) signaling pathway (AID 743212); also: % is scaled to controls: 0 for no effect and ±100 for the full control effect
Chain of Peroxisome proliferator-activated receptor delta (Homo sapiens) (Q03181 whole entry, looked up): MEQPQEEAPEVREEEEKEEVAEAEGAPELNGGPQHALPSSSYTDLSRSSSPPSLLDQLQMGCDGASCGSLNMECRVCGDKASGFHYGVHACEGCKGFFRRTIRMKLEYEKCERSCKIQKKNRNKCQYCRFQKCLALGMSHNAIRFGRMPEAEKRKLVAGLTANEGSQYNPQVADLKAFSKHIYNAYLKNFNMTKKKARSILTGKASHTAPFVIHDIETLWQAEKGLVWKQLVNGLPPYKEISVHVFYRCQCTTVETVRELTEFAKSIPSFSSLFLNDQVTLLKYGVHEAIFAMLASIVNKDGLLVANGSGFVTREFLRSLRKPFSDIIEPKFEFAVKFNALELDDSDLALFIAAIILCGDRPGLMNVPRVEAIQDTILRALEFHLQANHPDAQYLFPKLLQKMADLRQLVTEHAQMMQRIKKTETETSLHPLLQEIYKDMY
Method in brief: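 HEK293H UAS-bla reporter cells, human PPARd system; compounds delivered in DMSO after 5 h plating, then at 37 C. Beta-lactamase FRET read, 2 h RT substrate step.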

[3] = qHTS assay to identify small molecule antagonists of the peroxisome proliferator-activated receptor delta (PPARd) signaling pathway - cell viability counter screen (AID 743213; active = well fitted curve in the direction sought with a large enough effect in the repeat runs; an effect the other way counts as inactive or inconclusive; also: % is scaled to controls: 0 for no effect and ±100 for the full control effect; nearly all actives have a fitted effect of over 50% in size)
Method in brief: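 In this counter screen, HEK293H cells carrying a UAS-beta-lactamase reporter are co-treated with test compounds and 300 nM L165041 (final) for 17 h at 37 C; cell viability is quantified by CellTiter-Glo luminescence.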

[4] = target: Peroxisome proliferator-activated receptor delta (Homo sapiens) (UniProt Q03181); assay: qHTS assay to identify small molecule antagonists of the peroxisome proliferator-activated receptor delta (PPARd) signaling pathway (AID 743215; active = well fitted inhibition curve with a large enough effect in the signal ratio in the repeat runs, not every such curve was filed as active; the % refers to the signal ratio;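 also: cells stimulated with agonist L165041 at 300 nM final during compound exposure; series mostly up to about 62 µM; % is scaled to controls: 0 for no effect and ±100 for the full control effect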)
Method in brief: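 PPARd-bla HEK293H cells (UAS-bla reporter) preincubated 5 h, then given compound plus 300 nM final L165041 agonist for 17 h at 37 C. Beta-lactamase activity read by LiveBLAzer B/G FRET substrate fluorescence after 2 h at room temperature.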

[5] = qHTS assay to identify small molecule antagonists of the farnesoid-X-receptor (FXR) signaling pathway - cell viability counter screen (AID 743221; active = well fitted cell-killing curve with a large enough effect in the repeat runs, not every such curve was filed as active; also: % is scaled to controls: 0 for no effect and ±100 for the full control effect; nearly all actives have a fitted effect of over 50% in size)
Method in brief: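 In GeneBLAzer FXR-UAS-bla HEK 293T cells stimulated with 50 uM chenodeoxycholic acid (final), compounds acted for 16 h at 37 C. Viability was assessed afterwards by CellTiter-Glo luminescence.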

[6] = target: Vitamin D3 receptor (Homo sapiens) (UniProt P11473); assay: qHTS assay to identify small molecule agonists of the vitamin D receptor (VDR) signaling pathway (AID 743222); also: % is scaled to controls: 0 for no effect and ±100 for the full control effect
Chain of Vitamin D3 receptor (Homo sapiens) (P11473 whole entry, looked up): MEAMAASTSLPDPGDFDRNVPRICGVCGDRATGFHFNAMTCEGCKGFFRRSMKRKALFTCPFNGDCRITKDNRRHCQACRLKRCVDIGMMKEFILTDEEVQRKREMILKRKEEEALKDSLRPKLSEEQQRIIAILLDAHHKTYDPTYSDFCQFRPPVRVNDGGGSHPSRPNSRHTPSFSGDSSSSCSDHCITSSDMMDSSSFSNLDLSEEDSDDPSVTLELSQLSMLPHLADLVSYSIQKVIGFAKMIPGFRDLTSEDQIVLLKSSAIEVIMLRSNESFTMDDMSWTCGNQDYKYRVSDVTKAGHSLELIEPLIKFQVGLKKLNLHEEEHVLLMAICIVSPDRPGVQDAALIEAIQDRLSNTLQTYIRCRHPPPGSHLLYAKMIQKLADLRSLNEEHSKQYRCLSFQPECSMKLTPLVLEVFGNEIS
Method in brief: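 VDR-bla cells plated 4 h at 37 C, then exposed to compounds for 16 h at 37 C. Beta-lactamase reporter activity measured by fluorescence after 2 h room-temperature loading with LiveBLAzer B/G FRET substrate.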

[7] = target: Vitamin D3 receptor (Homo sapiens) (UniProt P11473); assay: qHTS assay to identify small molecule antagonists of the vitamin D receptor (VDR) signaling pathway (AID 743223; active = well fitted inhibition curve with a large enough effect in the signal ratio in the repeat runs, not every such curve was filed as active; the % refers to the signal ratio; also: % is scaled to controls: 0 for no effect and ±100 for the full control effect)
Method in brief: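 Agonist 1alpha,25-dihydroxyvitamin D3 (3 nM in well) was added with each compound to VDR-bla cells preincubated 4 h. Cells stood 16 h at 37C, then FRET substrate 2 h at room temperature; fluorescence intensity recorded.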

[8] = qHTS assay to identify small molecule agonists of the vitamin D receptor (VDR) signaling pathway - cell viability counter screen (AID 743224; active = well fitted curve in the direction sought with a large enough effect in the repeat runs; an effect the other way counts as inactive or inconclusive; also: series mostly up to about 63 µM; % is scaled to controls: 0 for no effect and ±100 for the full control effect; nearly all actives have a fitted effect of over 50% in size)
Method in brief: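 VDR-bla cells, 4 h after plating, exposed to compounds for 16 h at 37C; viability then read in the same wells as CellTiter-Glo luminescence after 30 min at room temperature, following the bla FRET read.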

[9] = qHTS assay to identify small molecule antagonists of the vitamin D receptor (VDR) signaling pathway - cell viability counter screen (AID 743225; active = well fitted curve in the direction sought with a large enough effect in the repeat runs; an effect the other way counts as inactive or inconclusive; also: % is scaled to controls: 0 for no effect and ±100 for the full control effect; nearly all actives have a fitted effect of over 50% in size)
Method in brief: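 Luminescent cell viability (CellTiter-Glo) in VDR-bla HEK 293T cells after 16 h compound exposure at 37C in the presence of 3 nM final 1-alpha,25-dihydroxy vitamin D3.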

[10] = qHTS assay to identify small molecule agonists of the NFkB signaling pathway (AID 1159509; active = well fitted curve in the direction sought with a large enough effect in the signal ratio in the repeat runs, not every such curve was filed as active; the % refers to the signal ratio)
Method in brief: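 NFkB-bla ME-180 cells with a beta-lactamase reporter under an NF-kB response element were plated overnight, treated with compounds in DMSO for 5 hr at 37 C, then loaded with FRET substrate for 1.5 hr at room temperature.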

[11] = qHTS assay to identify small molecule agonists of the NFkB signaling pathway - cell viability counter screen (AID 1159515); also: series mostly up to about 61 µM; % is scaled to controls: 0 for no effect and ±100 for the full control effect; nearly all actives have a fitted effect of over 55% in size
Method in brief: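 NFkB-bla ME-180 cells, 2,000/well, plated overnight at 37 C; compound added for 5 hr at 37 C. Viability read in the same wells as the bla reporter, by CellTiter-Glo luminescence after 30 min at room temperature.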

[12] = qHTS assay to identify small molecule agonists of the endoplasmic reticulum stress response signaling pathway (AID 1159516; active = well fitted activation curve with a large enough effect in the signal ratio in the repeat runs, not every such curve was filed as active; the % refers to the signal ratio; also: % is scaled to controls: 0 for no effect and ±100 for the full control effect)
Method in brief: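 CellSensor ESRE-bla HeLa cells, 1,500 per well, plated overnight, then exposed to compounds for 5 hr at 37 C. Beta-lactamase reporter read with LiveBLAzer B/G FRET substrate after 2 hr at room temperature, 405 nm excitation, 460 and 530 nm emission.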

[13] = qHTS assay to identify small molecule agonists of the endoplasmic reticulum stress response signaling pathway - cell viability counter screen (AID 1159517)
Method in brief: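 Cells, HeLa ESRE-bla; density, 1,500/well; dosing, 5 hr at 37 C, 5% CO2; readout, CellTiter-Glo luminescence after 30 min RT.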

[14] = qHTS assay to identify small molecule antagonists of the retinoid-related orphan receptor gamma (ROR-gamma) signaling pathway - cell viability counter screen (AID 1159520; active = well fitted curve in the direction sought with a large enough effect in the repeat runs; an effect the other way counts as inactive or inconclusive)
Method in brief: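 Cytotoxicity was read from cellular ATP (CellTiter-Glo luminescence) after 16 hr at 37 C with 1 uM doxycycline induction. The inducer was added 2 hr after compound transfer to Tet-on ROR gamma CHO cells.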

[15] = qHTS assay to identify small molecule agonists of the AP-1 signaling pathway - cell viability counter screen (AID 1159525); also: nearly all actives have a fitted effect of over 55% in size
Method in brief: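 Luminescent ATP readout (Cell Titer Glo, 30 min RT), normalised to DMSO and tetra n-octyl ammonium bromide controls. Cells were ME-180 AP-1-bla in 0.5% dialyzed FBS Opti-MEM, with a 5 h, 37 °C compound exposure.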

[16] = qHTS assay to identify small molecule agonists of the AP-1 signaling pathway (AID 1159526); also: % is scaled to controls: 0 for no effect and ±100 for the full control effect
[17] = target: Bile acid receptor (Homo sapiens) (UniProt Q96RI1); assay: qHTS assay to identify small molecule antagonists of the farnesoid-X-receptor (FXR) signaling pathway (AID 743217; active = well fitted inhibition curve with a large enough effect in the signal ratio in the repeat runs, not every such curve was filed as active; the % refers to the signal ratio; also: % is scaled to controls: 0 for no effect and ±100 for the full control effect)
Chain of Bile acid receptor (Homo sapiens) (Q96RI1 whole entry, looked up): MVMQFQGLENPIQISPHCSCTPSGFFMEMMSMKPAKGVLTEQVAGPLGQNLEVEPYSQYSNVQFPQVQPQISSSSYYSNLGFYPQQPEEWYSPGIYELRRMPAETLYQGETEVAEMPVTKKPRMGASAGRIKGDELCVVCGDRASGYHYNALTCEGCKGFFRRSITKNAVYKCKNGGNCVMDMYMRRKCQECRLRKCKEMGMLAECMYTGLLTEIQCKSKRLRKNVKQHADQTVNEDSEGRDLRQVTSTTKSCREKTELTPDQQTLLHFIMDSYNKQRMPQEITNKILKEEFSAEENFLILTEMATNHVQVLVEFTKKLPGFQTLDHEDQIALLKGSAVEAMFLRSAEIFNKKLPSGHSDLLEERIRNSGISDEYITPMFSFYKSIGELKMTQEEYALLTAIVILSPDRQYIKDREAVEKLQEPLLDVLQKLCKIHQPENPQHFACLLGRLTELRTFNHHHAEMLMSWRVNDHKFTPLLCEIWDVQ
Method in brief: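 FXR-UAS-bla HEK 293T cells (beta-lactamase reporter) given compound plus chenodeoxycholic acid (50 uM final), 16 h at 37C. LiveBLAzer B/G FRET substrate added for 2 h at room temperature; fluorescence read.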

[18] = qHTS assay to identify small molecule agonists of the farnesoid-X-receptor (FXR) signaling pathway - cell viability counter screen (AID 743218; active = well fitted curve in the direction sought with a large enough effect in the repeat runs; an effect the other way counts as inactive or inconclusive; also: % is scaled to controls: 0 for no effect and ±100 for the full control effect; nearly all actives have a fitted effect of over 45% in size)
Method in brief: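 FXR-UAS-bla HEK 293T cells exposed to compounds for 16 h at 37C. Cytotoxicity read in the same wells by CellTiter-Glo luminescence after 30 min at room temperature, following the beta-lactamase FRET read.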

[19] = target: Bile acid receptor (Homo sapiens) (UniProt Q96RI1); assay: qHTS assay to identify small molecule agonists of the farnesoid-X-receptor (FXR) signaling pathway (AID 743220; active = well fitted activation curve with a large enough effect in the signal ratio in the repeat runs, not every such curve was filed as active; the % refers to the signal ratio; also: % is scaled to controls: 0 for no effect and ±100 for the full control effect)
Method in brief: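 Beta-lactamase reporter under UAS control in GeneBLAzer FXR HEK 293T cells (5000/well) measured with LiveBLAzer FRET substrate after 2 h at room temperature. Compound exposure lasted 16 h at 37C.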

[20] = target: Nuclear receptor ROR-gamma (Homo sapiens) (UniProt P51449); assay: qHTS assay to identify small molecule antagonists of the retinoid-related orphan receptor gamma (ROR-gamma) signaling pathway (AID 1159521; active = well fitted curve in the direction sought with a large enough effect in the repeat runs; an effect the other way counts as inactive or inconclusive)
Method in brief: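 CHO cells expressing RORγ under a TET-on promoter, luciferase under RORE control. Dox 1 uM final, 16 h; compounds added 2 h prior. Luminescence decrease measured.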

CCCCCCCCC(=O)OCC
inactive: outcome [1] | outcome [2] | outcome [3] | outcome [4] | outcome [5] | outcome [6] | outcome [7] | outcome [8] | outcome [9] | outcome [10] | outcome [11] | outcome [12] | outcome [13] | outcome [14] | outcome [15] | outcome [16]

CC(C)COC(=O)/C=C/c1ccccc1
inactive: outcome [1] | outcome [2] | outcome [3] | outcome [4] | outcome [17] | Potency [18] | outcome [19] | outcome [5] | outcome [6] | outcome [7] | outcome [8] | outcome [9] | outcome [10] | outcome [11] | outcome [12] | outcome [13] | outcome [14] | outcome [15] | outcome [16]

CC(=O)N(CC(O)CO)c1c(I)c(C(=O)NCC(O)CO)c(I)c(C(=O)NCC(O)CO)c1I (configuration not stated)
inactive: outcome [2] | outcome [3] | outcome [4] | Potency [18] | outcome [5] | outcome [6] | outcome [8] | outcome [9] | outcome [10] | outcome [11] | outcome [12] | outcome [13] | outcome [14] | outcome [20] | outcome [15] | outcome [16]

N#CCCOCCOCCC#N
inactive: outcome [1] | outcome [2] | outcome [3] | outcome [4] | outcome [17] | Potency [18] | outcome [19] | outcome [5] | outcome [6] | outcome [7] | outcome [8] | outcome [9] | outcome [10] | outcome [11] | outcome [12] | outcome [13] | outcome [14] | outcome [15] | outcome [16]

FC(F)(F)/C(=N\OCC1OCCO1)c1ccc(Cl)cc1
inactive: outcome [1] | outcome [3] | Potency [18] | outcome [5] | outcome [6] | outcome [7] | outcome [9] | outcome [10] | outcome [11] | outcome [12] | outcome [13] | outcome [14] | outcome [15] | outcome [16]

CCC1Nc2cc(Cl)c(S(N)(=O)=O)cc2S(=O)(=O)N1 (configuration not stated)
inactive: outcome [2] | outcome [3] | outcome [4] | outcome [17] | Potency [18] | outcome [19] | outcome [5] | outcome [6] | outcome [7] | outcome [8] | outcome [9] | outcome [10] | outcome [11] | outcome [12] | outcome [13] | outcome [14] | outcome [15] | outcome [16]

O=C1OC(=O)c2cc(Oc3ccc4c(c3)C(=O)OC4=O)ccc21
inactive: outcome [1] | outcome [17] | outcome [19] | outcome [5] | outcome [6] | outcome [8] | outcome [9] | outcome [10] | outcome [11] | outcome [12] | outcome [13] | outcome [14] | outcome [20] | outcome [15] | outcome [16]

COc1ccc(N=Nc2cc(C)c(N=Nc3ccc(S(=O)(=O)O)cc3)cc2OC)cc1
inactive: outcome [1] | outcome [2] | outcome [3] | outcome [5] | outcome [7] | outcome [8] | outcome [9] | outcome [10] | outcome [11] | outcome [12] | outcome [13] | outcome [14] | outcome [15] | outcome [16]

C=CCOc1cc(Cl)ccc1C(=O)NCCN(CC)CC
inactive: outcome [1] | outcome [4] | outcome [5] | outcome [6] | outcome [7] | outcome [9] | outcome [10] | outcome [11] | outcome [12] | outcome [13] | outcome [14] | outcome [20] | outcome [15] | outcome [16]

CCC(C)(C)C1CCC(=O)CC1
inactive: outcome [1] | outcome [2] | outcome [3] | outcome [4] | Potency [18] | outcome [5] | outcome [6] | outcome [7] | outcome [8] | outcome [9] | outcome [10] | outcome [11] | outcome [12] | outcome [13] | outcome [14] | outcome [15] | outcome [16]

Cc1ccccc1C(=O)N1CC/C(=N\OS(=O)(=O)O)c2ccc(Cl)cc21
inactive: outcome [1] | outcome [2] | outcome [3] | outcome [4] | Potency [18] | outcome [5] | outcome [6] | outcome [9] | outcome [10] | outcome [11] | outcome [12] | outcome [13] | outcome [14] | outcome [15] | outcome [16]

CCCCCCCCCCCCCCCCI
inactive: outcome [2] | outcome [3] | outcome [4] | outcome [17] | Potency [18] | outcome [19] | outcome [5] | outcome [6] | outcome [7] | outcome [8] | outcome [10] | outcome [11] | outcome [12] | outcome [13] | activity, negative = cytotoxicity [14] -0.188% [at 19 µM] | activity change, negative = inhibition [20] 2.8% [at 19 µM] | viability change, negative = cytotoxic [15] -11.4% [at 15.8 µM] | activation [16] -9.43% [at 15.8 µM]

CN[C@@H]1[C@H](O)[C@H](NC)[C@H]2O[C@@]3(O)C(=O)C[C@@H](C)O[C@H]3O[C@@H]2[C@H]1O
inactive: outcome [1] | outcome [3] | outcome [17] | outcome [5] | outcome [6] | outcome [7] | outcome [9] | outcome [10] | outcome [11] | outcome [12] | outcome [13] | outcome [14] | outcome [15] | outcome [16]

Oc1ccccc1Cc1ccccc1O
inactive: outcome [2] | outcome [3] | Potency [18] | outcome [5] | outcome [6] | outcome [9] | outcome [10] | outcome [11] | outcome [12] | outcome [13] | outcome [14] | outcome [20] | outcome [15] | outcome [16]

CC(=O)/C=C/c1ccco1
inactive: outcome [1] | outcome [2] | outcome [3] | outcome [4] | outcome [17] | Potency [18] | outcome [19] | outcome [5] | outcome [6] | outcome [7] | outcome [8] | outcome [9] | outcome [10] | outcome [11] | outcome [12] | outcome [13] | outcome [14] | outcome [15] | outcome [16]
